# Data taken from PubChem BioAssay AID1981 (Southern Research Specialized Biocontainment Screening …, 2009).
# Screen size: about 2,200 compounds; about 480 (22%) were called active. No rule for the calls is given here. These entries were drawn from the full list. Results with a measured potency or affinity are listed apart.
# Experiment: S. Typhimurium GFP fluorescence modified counterscreen for PhoP regulon inhibitor project dose response (AID 1981);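 also: 0% = induced DMSO wells and 100% = uninduced wells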
# Conditions: 4 h; series mostly up to 150 µM; inhibition: at the top concentration
row,SMILES,inhibition
1,NNc1nc2c(-c3cccc(C(F)(F)F)c3)nnn2c2ccccc12,17.3% (inactive)
2,O=C(Nc1ccc(Br)cc1)c1ccc(F)c(S(=O)(=O)NCc2cccs2)c1,-7.31% (inactive)
3,Cc1cc(C)cc(CC(Cc2nc3ccccc3[nH]2)c2nc3ccccc3[nH]2)c1 (stereo unspecified),-0.97% (inactive)
4,O=C(/C=C/c1ccco1)NC(=S)Nc1ccc(N2CCCC2)cc1,3.26% (inactive)
5,Cc1cc2ncn(C3CC(=O)N(Cc4ccc(N5CCCC5=O)cc4)C3=O)c2cc1C (stereo unspecified),-11.8% (inactive)
6,O=C(NC(=Nc1ccccc1)N1CCOCC1)Nc1ccccc1,-10.8% (inactive)
7,Cc1ccc(NC(=O)NCC2CCN(Cc3cccc(Cl)c3)CC2)cc1Cl,15% (inactive)
8,Cc1ccc(NC(=O)c2cc(S(=O)(=O)N3CCC4(CC3)OCCO4)ccc2F)cc1,-7.76% (inactive)
9,COc1ccc(-c2cc(-c3ccc(OC)c(OC)c3)n[nH]2)c(O)c1,13.4% (inactive)
10,COc1ccc(-c2ccc(C#N)c(SCC(=O)NCCc3ccccc3)n2)cc1OC,4.81% (inactive)
11,Cc1cc(C)n2c(SCC(=O)NCc3ccco3)nnc2n1,-0.83% (inactive)
12,COc1ccc(C2COC(=O)C2=N)c(NC(=O)c2ccc(Cl)cc2)c1 (stereo unspecified),-2.01% (inactive)
13,Cc1ccc(C(=O)C2COC(=O)C2)cc1 (stereo unspecified),17.3% (inactive)
14,COc1ccc(OC)c(C(C(=O)NCc2ccco2)N(C(=O)Cn2nnc3ccccc32)C(C)C)c1 (stereo unspecified),7.56% (inactive)
15,O=C(NCc1cccnc1)c1ccc(Cl)cc1[N+](=O)[O-],0.21% (inactive)
16,Cc1ccc(NC(=O)COc2ncnc3c(Cl)cc(Cl)cc23)cc1[N+](=O)[O-],-16.4% (inactive)
17,Cc1ccc(C)c(NC(=S)NCCSc2ccc(Cl)cc2)c1,-11.1% (inactive)
18,O=C1c2cccc(OCC(=O)N3N=C(c4cccs4)CC3c3ccc(F)cc3)c2CCN1Cc1cccnc1 (stereo unspecified),13.8% (inactive)
19,Cc1ccc(NS(=O)(=O)c2ccc(N3C(=O)CCC3=O)cc2)cc1,-4.31% (inactive)
20,CCOc1ccc(NC(=O)Nc2cccs2)cc1,6.84% (inactive)
21,CC(C)CCNC(=O)C12CN(Cc3ccccc3)CC1C(c1cccc([N+](=O)[O-])c1)=NO2 (stereo unspecified),-8.23% (inactive)
22,O=C(Nc1cc(C(F)(F)F)ccc1Cl)C(NCc1ccccc1)c1ccccc1 (stereo unspecified),-8.13% (inactive)

row,SMILES,inhibition
1,Cc1oc(CC(C)C)c(CN)c1C(=O)O,12.2% (inactive)
2,CCOC(=O)C1=C(C)NC(=O)NC1c1c(OCC(=O)N2CCCCC2)ccc2ccccc12 (stereo unspecified),-15.9% (inactive)
3,COc1ccc(C2=NOC(C(=O)Nc3ccc(C)cc3)C2)cc1OC (stereo unspecified),0.99% (inactive)
4,Cc1cc([N+](=O)[O-])cc2ncccc12,12.3% (inactive)
5,C=CCn1c(SCCOc2ccc(OC)cc2)nnc1C(C)NC(=O)c1ccc(OC)cc1 (stereo unspecified),-2.1% (inactive)
6,COc1ccc(-n2c(CNc3ccc(C)cc3)nnc2SCc2ccccc2)cc1,-15.6% (inactive)
7,Cc1ccc2nc(SCC(=O)c3c(C)[nH]c4ccccc34)[nH]c2c1,1.78% (inactive)
8,CCOC(=O)c1c(-c2ccc(C)o2)csc1N,-4.43% (inactive)
9,CCOC(=O)c1ccccc1C(=O)N1CCOCCOCCOCC1,4.51% (inactive)
10,O=C1N2CCCc3cccc(c32)C12Nc1ccccc1S2 (stereo unspecified),-10.7% (inactive)
11,N/C(=N\OC(=O)c1cccs1)C1(c2ccc(Cl)cc2Cl)CC1,-5.97% (inactive)
12,Nc1c(C(=O)Nc2ccc(F)cc2)sc2nc(-c3ccco3)ccc12,6.83% (inactive)
13,CCOc1ccc(N/C=C/C(=O)c2ccc(OC)cc2)c([N+](=O)[O-])c1,-20% (inactive)
14,CCCCOC(=O)CSc1nc2c(c(=O)[nH]c(=O)n2C)n1C/C=C(\C)Cl,-16% (inactive)
15,CCCCCCOC(=O)Sc1nc2ccccc2o1,-4.37% (inactive)
16,O=S1(=O)C=CC(Nc2ccccc2)C1 (stereo unspecified),19% (inactive)
17,C=CCNC(=O)C(=O)NN=C1CCN(C)CC1,-15.8% (inactive)
18,COc1cccc(C(=O)Oc2c(CN3CCOCC3)cc(Cl)c3cccnc23)c1,14.8% (inactive)
19,COc1ccc2nc(NC(=O)C3CCCN3S(=O)(=O)c3ccc(C)cc3)sc2c1 (stereo unspecified),-19.9% (inactive)
20,c1ccc2[nH]c(CSc3nccs3)nc2c1,3.16% (inactive)
21,CC(=O)c1ccc(NC(=S)NC(NC(=O)c2ccco2)C(Cl)(Cl)Cl)cc1 (stereo unspecified),22.7% (inactive)
22,CN(C)c1ccc([C@@H]2[C@@H]([N+](=O)[O-])[C@H]3C=Cc4ccccc4N3[C@H]2C(=O)c2ccc(Cl)cc2)cc1,19.8% (inactive)

row,SMILES,inhibition
1,O=C(O)c1cc(O)c2c(c1)[C@@H]([C@H]1c3cc(C(=O)O)cc(O)c3C(=O)c3c(O[C@@H]4O[C@H](CO)[C@@H](O)[C@H](O)[C@H]4O)cccc31)c1cccc(OC3O[C@H](CO)[C@@H](O)[C@H](O)[C@H]3O)c1C2=O (stereo partly specified),18.6% (inactive)
2,O=C(CCN1C(=O)C2C3C=CC(C3)C2C1=O)N1CCN(c2cccc(Cl)c2)CC1 (stereo unspecified),-1.12% (inactive)
3,CCCOc1ccc(C2NC(=S)NC(c3ccccc3)=C2C(=O)Nc2ccc(C)cc2)cc1OC (stereo unspecified),0.31% (inactive)
4,CCOC(=O)c1c(C)[nH]c(C)c1C(=O)COC(=O)/C=C/c1cccc(F)c1,-26.2% (inactive)
5,c1ccc2c3c([nH]c2c1)-c1[nH]ncc1CC3,-9.62% (inactive)
6,COc1ccc(CCN2CC3=C(C2=O)C(c2ccccc2)NC(=O)N3C)cc1OC (stereo unspecified),-24.7% (inactive)
7,CC1CCN(S(=O)(=O)c2cccc(C(=O)N(C)C3CCS(=O)(=O)C3)c2)CC1 (stereo unspecified),-5.95% (inactive)
8,COc1ccc(O)c(/C=c2/sc3nc4cc(C)c(C)cc4n3c2=O)c1,-26.9% (inactive)
9,CC(=O)Nc1cccc(OCC(=O)Nc2ccc(F)cc2)c1,-10.3% (inactive)
10,O=C1CSc2ccccc2N1Cc1ccc(F)cc1,-15.2% (inactive)
11,CN1CCN(C(c2cccc(C(F)(F)F)c2)c2nnnn2C(C)(C)C)CC1 (stereo unspecified),-4.85% (inactive)
12,COc1ccccc1N1CCN(C(CNS(=O)(=O)c2ccccc2)c2cccnc2)CC1 (stereo unspecified),-4.62% (inactive)
13,CC(=O)c1cccc(NC(=O)Nc2cc3sccc3n2C)c1,-13.4% (inactive)
14,O=C(CN1C(=O)COc2ccccc21)Nc1ccc(F)cc1,-0.13% (inactive)
15,O=C(O)C1CC=CCC1C(=O)NC12CC3CC(CC(C3)C1)C2 (stereo unspecified),-9.99% (inactive)
16,CSCCC(NC(=O)c1cccc(C)c1)C(=O)OCC(=O)NC(=O)c1cccn1C (stereo unspecified),-17% (inactive)
17,CCOC(=O)C1=C(c2ccccc2)N=C2SCC(=O)N2C1c1ccc(O)c(OC)c1 (stereo unspecified),22.2% (inactive)
18,COC(=O)Cn1cc(C(=O)c2ccco2)c2ccccc21,-3.32% (inactive)
19,CCCCn1cnc2sc(-c3ccccc3)cc2c1=O,-2.46% (inactive)
20,Cc1cc2oc(=O)cc(CSc3nc(N)cc(N)n3)c2cc1C,4.49% (inactive)
21,CC1CCN(c2ccc(NC(=S)NC(=O)c3ccc(-c4cccc([N+](=O)[O-])c4)o3)cc2)CC1,0.2% (inactive)
22,COc1ccc(-c2csc(Nc3cccnc3)n2)cc1,-13.4% (inactive)
